Experimental data as given in the supplement of paper PMC10849652.
The full data set covers some 7,900 targets. This sample favours those with a hit. About 0.6% of all pairs of compound and target were hits. A number with no mark means an inactive call.

Experiments:
Assay in all cases: log2 fold change, soluble protein after heating vs DMSO (PISA); higher = thermal stabilisation; K562 cells, 10 uM, 30 min; active = over 0.2 and 3.5 SD of the protein, either way, in both replicates (recomputed)
bafetinib = compound: Cc1ccc(NC(=O)c2ccc(CN3CC[C@H](N(C)C)C3)c(C(F)(F)F)c2)cc1Nc1nccc(-c2cncnc2)n1 [bafetinib]
Procedure, shortened: (§1)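 K562 cells at 2×10^6 cells/mL were exposed to 10 μM compound for 30 min, then aliquots were heated for 3 min across 48°C-58°C, pooled, and extracted in PBS containing 0.5% NP-40 at 4°C. The supernatant after 21,000xg for 90 min was taken as soluble protein and measured by TMTpro 16plex LC-MS/MS with channel sums equalised. Thermal stability is reported relative to control samples, with values from duplicates. Fold changes are given on a log2 scale.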

[1] = compound: Cc1cccc(CC(=O)N2CCc3c2ccc(-c2cn(C)c4ncnc(N)c24)c3F)n1
Procedure, shortened: as §1

nilotinib = compound: Cc1cn(-c2cc(NC(=O)c3ccc(C)c(Nc4nccc(-c5cccnc5)n4)c3)cc(C(F)(F)F)c2)cn1 [nilotinib]
Procedure, shortened: as §1

[2] = compound: Cc1nc(Nc2n[nH]c3c2CN(C(=O)N[C@H](CN(C)C)c2ccccc2)C3(C)C)c2sccc2n1
Procedure, shortened: as §1

[3] = compound: Cc1ncc(-c2ccnc(Nc3ccc(S(C)(=O)=O)cc3)n2)n1C(C)C
Procedure, shortened: as §1

[4] = compound: Cn1cc(-c2ccc3nnc(C(F)(F)c4ccc5ncccc5c4)n3n2)cn1
Procedure, shortened: as §1

tipifarnib = compound: Cn1cncc1[C@@](N)(c1ccc(Cl)cc1)c1ccc2c(c1)c(-c1cccc(Cl)c1)cc(=O)n2C [tipifarnib]
Procedure, shortened: as §1

mubritinib = compound: FC(F)(F)c1ccc(/C=C/c2nc(COc3ccc(CCCCn4ccnn4)cc3)co2)cc1 [mubritinib]
Procedure, shortened: as §1

dasatinib = compound: Cc1nc(Nc2ncc(C(=O)Nc3c(C)cccc3Cl)s2)cc(N2CCN(CCO)CC2)n1 [dasatinib]
Procedure, shortened: as §1

[5] = compound: Cn1cc(-c2ccc3c(c2)CCN3C(=O)Cc2cccc(C(F)(F)F)c2)c2c(N)ncnc21
Procedure, shortened: as §1

Chain of UniProt Q562R1 (Q562R1 whole entry, looked up): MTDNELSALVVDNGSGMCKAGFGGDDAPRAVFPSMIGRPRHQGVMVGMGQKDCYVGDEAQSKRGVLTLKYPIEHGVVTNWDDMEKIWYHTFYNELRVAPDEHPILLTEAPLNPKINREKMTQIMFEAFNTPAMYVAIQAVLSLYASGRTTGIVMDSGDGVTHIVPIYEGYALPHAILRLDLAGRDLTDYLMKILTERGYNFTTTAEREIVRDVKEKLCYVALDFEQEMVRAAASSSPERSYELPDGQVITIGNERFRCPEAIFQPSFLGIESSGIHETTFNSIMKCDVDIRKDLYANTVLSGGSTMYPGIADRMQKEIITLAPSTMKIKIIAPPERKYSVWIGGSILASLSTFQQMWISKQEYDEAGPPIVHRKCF
Chain of UniProt Q01484 (Q01484 whole entry, looked up): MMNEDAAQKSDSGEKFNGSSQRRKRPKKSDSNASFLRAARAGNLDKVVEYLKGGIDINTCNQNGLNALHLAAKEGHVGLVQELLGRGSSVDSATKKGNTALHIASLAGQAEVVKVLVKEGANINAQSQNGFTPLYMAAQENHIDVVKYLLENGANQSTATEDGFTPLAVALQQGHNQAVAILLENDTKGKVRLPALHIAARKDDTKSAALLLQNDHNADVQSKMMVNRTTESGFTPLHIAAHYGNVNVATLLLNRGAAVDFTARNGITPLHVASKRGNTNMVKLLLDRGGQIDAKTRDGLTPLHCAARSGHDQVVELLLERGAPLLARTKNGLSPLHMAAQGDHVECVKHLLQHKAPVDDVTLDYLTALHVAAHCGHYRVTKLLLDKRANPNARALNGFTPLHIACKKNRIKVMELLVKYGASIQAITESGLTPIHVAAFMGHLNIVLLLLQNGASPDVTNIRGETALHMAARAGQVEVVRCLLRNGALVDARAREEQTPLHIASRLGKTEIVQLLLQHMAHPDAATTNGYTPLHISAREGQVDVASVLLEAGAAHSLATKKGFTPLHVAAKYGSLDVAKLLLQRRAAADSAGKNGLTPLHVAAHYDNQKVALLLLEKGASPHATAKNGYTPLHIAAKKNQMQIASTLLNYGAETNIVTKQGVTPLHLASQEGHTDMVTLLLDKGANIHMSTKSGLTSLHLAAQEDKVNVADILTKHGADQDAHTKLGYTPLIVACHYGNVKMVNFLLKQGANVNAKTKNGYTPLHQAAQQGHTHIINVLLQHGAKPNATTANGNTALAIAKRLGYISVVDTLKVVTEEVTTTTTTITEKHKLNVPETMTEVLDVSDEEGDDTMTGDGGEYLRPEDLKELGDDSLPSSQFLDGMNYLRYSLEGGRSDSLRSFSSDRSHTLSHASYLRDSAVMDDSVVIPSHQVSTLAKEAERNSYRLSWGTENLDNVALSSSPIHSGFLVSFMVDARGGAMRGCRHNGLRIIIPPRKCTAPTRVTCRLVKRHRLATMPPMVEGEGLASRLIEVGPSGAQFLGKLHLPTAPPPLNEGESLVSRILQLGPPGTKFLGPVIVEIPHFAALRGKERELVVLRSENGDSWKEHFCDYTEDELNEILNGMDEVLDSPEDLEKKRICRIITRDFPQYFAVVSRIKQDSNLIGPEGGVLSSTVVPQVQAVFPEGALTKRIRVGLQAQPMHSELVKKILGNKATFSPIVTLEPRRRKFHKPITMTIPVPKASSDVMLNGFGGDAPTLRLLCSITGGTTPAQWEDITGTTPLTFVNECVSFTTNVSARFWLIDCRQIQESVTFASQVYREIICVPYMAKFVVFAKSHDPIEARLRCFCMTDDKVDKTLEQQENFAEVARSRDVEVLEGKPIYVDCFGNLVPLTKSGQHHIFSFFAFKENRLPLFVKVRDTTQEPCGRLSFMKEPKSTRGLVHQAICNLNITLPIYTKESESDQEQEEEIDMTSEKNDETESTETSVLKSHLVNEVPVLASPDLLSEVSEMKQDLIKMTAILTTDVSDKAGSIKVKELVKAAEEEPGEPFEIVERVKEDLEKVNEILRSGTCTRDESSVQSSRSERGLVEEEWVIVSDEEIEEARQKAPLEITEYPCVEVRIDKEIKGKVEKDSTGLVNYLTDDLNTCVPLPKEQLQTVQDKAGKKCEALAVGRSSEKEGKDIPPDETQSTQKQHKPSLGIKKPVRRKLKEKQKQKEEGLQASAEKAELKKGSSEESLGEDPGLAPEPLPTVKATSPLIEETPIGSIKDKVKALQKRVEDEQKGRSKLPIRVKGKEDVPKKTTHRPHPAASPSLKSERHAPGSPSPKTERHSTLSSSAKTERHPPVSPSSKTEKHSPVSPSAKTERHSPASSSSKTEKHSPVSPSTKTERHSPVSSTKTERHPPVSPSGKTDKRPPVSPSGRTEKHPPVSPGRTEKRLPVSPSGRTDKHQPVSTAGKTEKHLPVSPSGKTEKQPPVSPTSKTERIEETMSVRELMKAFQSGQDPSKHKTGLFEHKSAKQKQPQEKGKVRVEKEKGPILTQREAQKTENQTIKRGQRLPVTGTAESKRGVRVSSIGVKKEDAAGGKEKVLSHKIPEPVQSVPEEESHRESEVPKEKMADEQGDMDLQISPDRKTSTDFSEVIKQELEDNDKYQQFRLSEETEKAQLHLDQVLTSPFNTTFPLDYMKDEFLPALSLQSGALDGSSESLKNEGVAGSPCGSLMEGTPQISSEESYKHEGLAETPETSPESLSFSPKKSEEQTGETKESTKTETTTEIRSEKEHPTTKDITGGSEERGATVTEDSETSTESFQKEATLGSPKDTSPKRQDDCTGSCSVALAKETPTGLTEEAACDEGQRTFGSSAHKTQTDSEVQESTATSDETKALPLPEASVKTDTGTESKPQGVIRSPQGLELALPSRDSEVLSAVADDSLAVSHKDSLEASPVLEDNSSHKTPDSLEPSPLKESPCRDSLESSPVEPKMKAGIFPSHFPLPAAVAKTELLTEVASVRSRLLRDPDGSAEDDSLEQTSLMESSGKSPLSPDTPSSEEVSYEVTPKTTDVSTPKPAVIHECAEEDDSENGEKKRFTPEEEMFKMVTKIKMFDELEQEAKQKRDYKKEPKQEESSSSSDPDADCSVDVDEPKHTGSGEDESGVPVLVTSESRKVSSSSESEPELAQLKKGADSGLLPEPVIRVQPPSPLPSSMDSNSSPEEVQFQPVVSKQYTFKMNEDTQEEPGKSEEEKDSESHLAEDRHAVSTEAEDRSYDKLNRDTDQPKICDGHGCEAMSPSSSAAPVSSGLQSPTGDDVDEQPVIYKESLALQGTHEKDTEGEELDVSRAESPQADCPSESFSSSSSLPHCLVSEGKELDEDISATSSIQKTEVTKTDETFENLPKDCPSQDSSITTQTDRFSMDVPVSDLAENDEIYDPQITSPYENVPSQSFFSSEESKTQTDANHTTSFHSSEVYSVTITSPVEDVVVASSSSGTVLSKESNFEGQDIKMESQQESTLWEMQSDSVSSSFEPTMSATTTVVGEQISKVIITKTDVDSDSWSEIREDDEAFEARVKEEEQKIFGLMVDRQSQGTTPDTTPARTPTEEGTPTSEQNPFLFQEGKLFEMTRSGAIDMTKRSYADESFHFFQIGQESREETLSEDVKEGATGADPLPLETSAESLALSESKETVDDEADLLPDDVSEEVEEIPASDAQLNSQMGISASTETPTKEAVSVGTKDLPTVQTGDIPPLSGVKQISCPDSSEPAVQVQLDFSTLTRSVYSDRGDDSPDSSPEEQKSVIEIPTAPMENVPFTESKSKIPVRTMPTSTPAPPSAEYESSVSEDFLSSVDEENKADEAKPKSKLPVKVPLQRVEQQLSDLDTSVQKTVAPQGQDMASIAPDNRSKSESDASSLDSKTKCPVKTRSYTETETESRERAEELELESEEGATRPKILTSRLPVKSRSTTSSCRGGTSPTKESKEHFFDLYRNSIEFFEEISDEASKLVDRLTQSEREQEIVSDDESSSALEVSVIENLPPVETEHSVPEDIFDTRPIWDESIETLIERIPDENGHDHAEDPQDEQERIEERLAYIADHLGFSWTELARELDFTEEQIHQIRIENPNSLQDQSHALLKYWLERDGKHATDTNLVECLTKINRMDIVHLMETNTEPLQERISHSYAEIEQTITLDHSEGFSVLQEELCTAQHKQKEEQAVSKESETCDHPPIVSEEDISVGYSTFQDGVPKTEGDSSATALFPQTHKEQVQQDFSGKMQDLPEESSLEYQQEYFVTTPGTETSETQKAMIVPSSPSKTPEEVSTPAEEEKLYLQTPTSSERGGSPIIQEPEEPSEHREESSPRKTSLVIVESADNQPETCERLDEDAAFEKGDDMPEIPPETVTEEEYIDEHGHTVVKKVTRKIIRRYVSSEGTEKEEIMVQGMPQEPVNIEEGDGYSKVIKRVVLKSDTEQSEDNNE
Chain of UniProt Q9UEY8 (Q9UEY8 whole entry, looked up): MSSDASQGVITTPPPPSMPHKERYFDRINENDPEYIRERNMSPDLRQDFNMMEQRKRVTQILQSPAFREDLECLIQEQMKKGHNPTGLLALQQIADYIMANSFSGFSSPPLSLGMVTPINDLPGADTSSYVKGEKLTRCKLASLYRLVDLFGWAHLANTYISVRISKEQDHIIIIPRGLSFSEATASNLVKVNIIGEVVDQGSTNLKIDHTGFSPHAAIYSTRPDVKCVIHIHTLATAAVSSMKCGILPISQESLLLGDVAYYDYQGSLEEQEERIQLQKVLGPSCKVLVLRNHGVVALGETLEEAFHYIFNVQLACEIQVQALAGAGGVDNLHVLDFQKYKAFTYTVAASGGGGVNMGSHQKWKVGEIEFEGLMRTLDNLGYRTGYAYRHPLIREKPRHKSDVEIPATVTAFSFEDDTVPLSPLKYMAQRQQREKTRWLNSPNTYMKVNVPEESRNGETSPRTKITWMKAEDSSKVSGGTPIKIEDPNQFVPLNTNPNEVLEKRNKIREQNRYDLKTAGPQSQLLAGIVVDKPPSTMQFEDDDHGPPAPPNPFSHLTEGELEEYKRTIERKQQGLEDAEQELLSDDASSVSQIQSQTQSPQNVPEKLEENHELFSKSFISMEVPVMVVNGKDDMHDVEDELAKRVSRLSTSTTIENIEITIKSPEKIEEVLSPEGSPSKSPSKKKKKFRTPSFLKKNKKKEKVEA
Chain of UniProt O00244 (O00244 whole entry, looked up): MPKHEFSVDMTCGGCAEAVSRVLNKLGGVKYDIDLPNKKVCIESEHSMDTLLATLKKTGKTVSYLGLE

Target | log2 fold change (bafetinib) | log2 fold change [1] | log2 fold change (nilotinib) | log2 fold change [2] | log2 fold change [3] | log2 fold change [4] | log2 fold change (tipifarnib) | log2 fold change (mubritinib) | log2 fold change (dasatinib) | log2 fold change [5]
ADPRH (UniProt P54922) | 0.082 | -0.29 | 0.141 | 0.026 | -0.161 | 0.038 | -0.005 | 0.015 |  | 
ABHD17A isoform 2 (UniProt Q96GS6) | -0.051 | 0.044 | -0.054 | 0.047 | 0.018 | 0.068 | -0.042 | 0.061 | -0.023 | 0.028
BRAP (UniProt Q7Z569) | 0.026 | 0.017 | -0.087 | -0.186 | -0.116 | -0.066 | -0.04 | 0.056 | -0.097 | -0.067
ABITRAM (UniProt Q9NX38) | 0.016 | 0.116 | -0.327 | -0.146 | -0.442 (active) | 0.026 | -0.031 | 0.046 | -0.316 | -0.004
ADAMTS5 (UniProt Q9UNA0) | -0.103 | -0.066 | 0.022 | 0.052 | -0.079 | 0.063 |  | 0.154 | 0.033 | 0.088
ARFIP1 isoform 2 (UniProt P53367) | -0.281 | -0.195 | -0.147 | -0.049 | -0.013 |  | -0.024 | -0.004 | -0.316 | 
APH1A (UniProt Q96BI3) | 0.132 | -0.06 | -0.037 | -0.04 | 0.028 |  | -0.06 | 0.05 | -0.039 | 0.036
ACP1 (UniProt P24666) | 0.041 | 0.013 | 0.078 | -0.071 | -0.01 |  | 0.037 | 0.035 | -0.129 | 0.037
ARAF (UniProt P10398) | -0.015 | 0.01 | -0.021 | -0.236 (active) | 0.009 | -0.003 | 0.144 | -0.092 | -0.031 | 0.007
APOB (UniProt P04114) | -0.316 | 0.032 | -0.132 | 0.013 | 0.051 | -0.021 | -0.203 | 0.011 | -0.213 | 0.071
ARHGAP25 isoform 4 (UniProt P42331) | -0.035 | -0.089 | 0.28 | -0.276 | 0.078 |  |  | 0.266 | -0.421 | -0.009
ATXN3 isoform 1 (UniProt P54252) | 0.03 | 0.021 | -0.038 | -0.11 | -0.021 | 0.033 | 0.026 | 0.018 |  | 0.001
ATP6V0A1 isoform 3 (UniProt Q93050) | -0.12 | 0.153 | -0.026 | -0.029 | -0.079 | -0.098 | 0.038 | -0.026 | 0.018 | -0.097
ATF1 (UniProt P18846) | -0.12 | 0.018 | 0.035 | -0.09 | 0.064 |  | 0.06 | 0.057 |  | -0.006
ARFIP1 (UniProt P53367) | -0.198 | 0.077 | -0.177 | -0.148 | 0.05 | 0.461 (active) | -0.115 | -0.054 | -0.113 | 0.069
ACAD9 (UniProt Q9H845) | -0.061 | -0.022 | 0 | 0.021 | -0.023 | 0.014 | 0.055 | 0.067 | 0.125 | 0.047

Target | log2 fold change (bafetinib) | log2 fold change [1] | log2 fold change (nilotinib) | log2 fold change [2] | log2 fold change [3] | log2 fold change [4] | log2 fold change (tipifarnib) | log2 fold change (mubritinib) | log2 fold change (dasatinib) | log2 fold change [5]
ALDH1B1 (UniProt P30837) | 0.03 | -0.018 | 0.003 | 0.014 | 0.131 | 0.034 | -0.018 | 0.059 | -0.113 | 0.022
ACTBL2 (UniProt Q562R1) | 0.113 | -0.124 | 0.579 | -0.067 | -0.051 | 0.336 | 0.488 | -0.267 | 0.398 | 
ALG11 (UniProt Q2TAA5) | -0.078 | 0.086 | 0.001 | -0.037 | 0.129 | 0.028 | -0.016 | 0.066 | 0.005 | -0.072
BID isoform 2 (UniProt P55957) | -0.035 | -0.071 | 0.019 | -0.006 | 0.005 | 0.007 | -0.079 | 0.044 | 0.018 | 0.038
BYSL (UniProt Q13895) | 0.118 | 0.034 | -0.131 | 0.163 | 0.064 | -0.003 | -0.063 | 0.062 | -0.082 | -0.05
BUB1B isoform 3 (UniProt O60566) | 0.03 | 0.107 | -0.089 | -0.142 | 0.02 | 0.017 | -0.114 | 0.012 | -0.13 | 0
BRIX1 (UniProt Q8TDN6) | 0.386 | -0.033 | 0.085 | -0.077 | -0.013 | -0.138 | 0.158 | -0.206 | 0.109 | -0.494
ACSL6 isoform 1 (UniProt Q9UKU0) | 0.147 | 0.057 | -0.066 | -0.066 | -0.025 | 0.014 |  | 0.015 | 0.036 | 
ATOX1 (UniProt O00244) | -0.02 | 0.043 | 0.047 | 0.036 | -0.009 | -0.084 | -0.404 (active) | 0.004 | 0.161 | 0.174
ABHD11 (UniProt Q8NFV4) | 0.011 | 0.175 | 0.003 | -0.006 | 0.083 | 0.025 | 0.174 | -0.235 | 0.073 | 0.024
BOP1 (UniProt Q14137) | 0.031 | -0.083 | -0.028 | -0.159 | -0.122 | -0.087 | 0.114 | -0.114 | 0.02 | -0.038
AGPAT5 (UniProt Q9NUQ2) | -0.133 | 0.021 | 0.008 | 0.04 | -0.035 | 0.045 | 0.02 | 0.014 | -0.058 | 0.09
ANK2 (UniProt Q01484) | -0.281 | -0.034 | -0.265 | 0.041 | -0.042 | 0.01 | 0.034 | -0.141 | -0.277 | 0.012
ADD3 isoform 2 (UniProt Q9UEY8) |  | 0.05 |  |  |  | -0.026 | -0.067 | -0.007 | -0.116 | 0.152
AUH (UniProt Q13825) | -0.102 | 0.024 |  |  |  | 0.007 | -0.011 | 0.048 | 0.145 | -0.072
AKNA (UniProt Q7Z591) |  |  |  |  |  |  | 0.215 |  |  | -0.134
